Test results reported in PubChem BioAssay AID652067 (The Scripps Research Institute Molecular Screening Center, 2013).
Hit rate of the full screen: of about 370,000 compounds, about 5,400 (1.5%) were called active.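 How the source made its calls: active means activation above the mean of all tested compounds plus 3 SD (cut at about 5.5% in these data); inactive means the rest.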 The full list was thinned out, with actives kept by preference.

What follows are compounds tested on DAF-12 nuclear receptor (Haemonchus contortus) (assay: hcDAF-12 driven luciferase reporter activation – cell-based, luminescence, HEK293, lit1-tk-luc reporter, primary screen (AID 652067;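 further: 100% = response to 3 µM Δ7-dafachronic acid high control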)). Conditions: HEK293 hcDAF-12 lit1-tk-luc reporter, at 6.8 µM, stronger effect = higher value, 0% DMSO, 100% Δ7-dafachronic acid.

SMILES | activation
CC(C)(C)N1CC(c2nc3ccccc3n2Cc2ccc(F)cc2)CC1=O (stereo not given) | 0.33% (inactive)
CCOC(=O)CNC(=O)N(C)[C@H]1C[C@H]2c3[nH]c4c(-c5ccc6c(c5)OCO6)cccc4c3CCN2C(=O)[C@H]1[C@H](C)O | -1.87% (inactive)
Cc1ccc2cc(/C=N/Nc3ccc(C(=O)O)cc3)c(Cl)nc2c1 | 10.2% (active)
CC1CCCN(c2cccc3c2S(=O)(=O)N(Cc2ccc(F)cc2)[C@@H](C)[C@H](c2ccccc2)O3)C1 (stereo not given in full) | -1.13% (inactive)
Nn1c(SCC(=O)N2c3ccccc3Sc3ccccc32)nnc1-c1n[nH]c2c1CCC2 | -2.66% (inactive)
COC(=O)c1c(-c2ccc(OC)cc2)c2c(c3c4ccccc4n(S(=O)(=O)c4ccc(C)cc4)c13)C(=O)N(C)C2 | 1.29% (inactive)
CCCCCCCCNS(=O)(=O)/C=C/c1cc(C)ccc1CNC(=O)OC(C)(C)C | -0.7% (inactive)
C=CCN1C(=O)[C@H](CC(=O)NCCCN2CCCC2=O)[C@@]2(C(=O)OCC)CCCC=C12 | -0.18% (inactive)
Cn1c(=N)n(CC(O)c2ccccc2)c2ccccc21 (stereo not given) | 6.33% (active)
C/C(=N\NC(=O)OC(C)(C)C)c1ccc[nH]1 | 1.29% (inactive)
O=C(c1cccc(C(F)(F)F)c1)N1CC[C@H]2[C@H](CCCN2Cc2cc(F)cc(F)c2)C1 | -0.81% (inactive)
CCCCC(=O)N[C@@H]1CC[C@@]23CCCN2C(=O)CCC[C@H]3[C@H]1C | 0.2% (inactive)
COc1ccc(-n2nnnc2-c2nc3ccccc3s2)cc1 | 9.22% (active)
CC(=NNC(N)=O)c1ccc(Cl)c(-n2cccc2)c1 | 0.37% (inactive)
S=C(Nc1ccccc1)Nc1ccc2ccccc2c1 | 6.41% (active)
COc1ccccc1OCC(=O)OCc1cc(-c2ccco2)on1 | -2.08% (inactive)
NNC(=O)C1CCCn2c1nc1sc3c(c1c2=O)CCCC3 (stereo not given) | 8.63% (active)
Cc1csc(NC(=O)c2ccc(C)s2)n1 | 6.44% (active)
COc1cccc(CSc2nnc(-c3cccnc3)n2Cc2ccccc2)c1 | -1.85% (inactive)
C=CCN(Cc1ccc2c(c1)OCO2)C(C#CC1CC1)C(C)(C)C (stereo not given) | -0.69% (inactive)
CC(C)Nc1nnc(SCC(=O)c2c[nH]c3ccccc23)s1 | 4.15% (inactive)
COC(=O)[C@H](C(C)C)N1CCc2nnn(Cc3ccc(C)cc3)c2-c2ccccc2S1(=O)=O | -1.76% (inactive)
CN(CCO)c1ccc(/C=N/Nc2nncc3ccccc23)cc1 | 5.57% (inactive)

SMILES | activation
CNc1nc(Nc2ccc(C)c(Cl)c2)nc(N)c1[N+](=O)[O-] | 10.8% (active)
CCn1cc(CN2CCN(CC(C)(C)C)C(CCO)C2)c2ccccc21 (stereo not given) | 7.54% (active)
CC(NC(=O)C(=O)N/N=C/c1ccc(Cl)cc1)c1ccccc1 (stereo not given) | -1.03% (inactive)
O=C(OCC#CCSc1nnc(-c2ccco2)o1)c1ccc(F)cc1 | -1.32% (inactive)
CC(=O)Nc1ccc(C(=O)CSc2nc3ccc(C)cc3[nH]2)cc1 | 4.98% (inactive)
Cc1cccc(C(=O)Nc2c(-c3ccc(F)cc3)nc3ncccn23)c1 | -3.14% (inactive)
COc1cccc(N2CCN(CC(=O)N(C)Cc3ccc(F)cc3)CC2)c1 | -2.02% (inactive)
COc1ccc(S(=O)(=O)Nc2ccc3c(c2)C(=O)N([C@H](C)CO)C[C@H](C)[C@@H](CN(C)C)OCCCC[C@H](C)O3)cc1 | -1.41% (inactive)
Cc1cc(NC(=O)c2ccco2)c(=O)n(Cc2c(F)cccc2Cl)c1 | -0.57% (inactive)
Cc1ccc(S(=O)(=O)C(C#N)c2nc3ccccc3nc2N2CCCC2)cc1C (stereo not given) | -0.94% (inactive)
CN(NC(=O)C1CC(=O)N(c2ccccc2)C1)C1=NS(=O)(=O)c2ccccc21 (stereo not given) | 1.93% (inactive)
CN(C)CC(=O)N[C@@H]1C[C@@H]2O[C@H](CO)CC[C@@H]2O[C@@H]1CCc1ccc(C#Cc2ccccc2)cc1 | -2.47% (inactive)
C[C@H]1[C@H](NC(=O)c2cccc(N(C)C)c2)CC[C@@]23CCCN2C(=O)CCC[C@@H]13 | -1.72% (inactive)
O=C(OC12CCCN(C1)/C(=C/c1cccnc1)C2)C1CCCC1 (stereo not given) | -3.57% (inactive)
CC(C)CNS(=O)(=O)CC1NCCc2ccccc21 (stereo not given) | -2.97% (inactive)
COc1ccc(-c2cc3ncccc3cn2)cc1 | 7.99% (active)
N[C@@H](Cc1ccccc1)C(=O)N1CCC[C@@H]1C(=O)N1CCC2CCN(S(=O)(=O)c3ccccc3)CC21 (stereo not given in full) | -1.99% (inactive)
CC(=O)c1ccc(S(=O)(=O)NCC2CCN(C(=O)C(=O)c3cccs3)CC2)cc1 | -1.54% (inactive)
CC(C)N(Cc1ccccc1)C(=O)COC(=O)c1cnccn1 | -0.24% (inactive)
Cc1cccc(C)c1NC(=O)C(c1cccc2ccccc12)n1c(=O)c(-c2ccco2)nc2ccccc21 (stereo not given) | 2.42% (inactive)
COC(=O)Cc1nnn2c1[C@H](C)[C@@H](OC)c1cc(Br)ccc1-2 | -1.33% (inactive)
CCN(c1ccccc1)S(=O)(=O)c1cc(C(=O)NCc2ccccn2)ccc1C | -0.36% (inactive)
Cc1ccc(N(C(=O)CNC(=O)c2ccco2)C(C(=O)NC2CCCC2)c2ccncc2)cc1 (stereo not given) | 0.7% (inactive)

SMILES | activation
CCOc1ccc2nc(C(=O)N3CCCC(C)C3)sc2c1 (stereo not given) | 7.97% (active)
CN1CCOC1c1ccc(C2OCCN2C)cc1 (stereo not given) | -0.23% (inactive)
CCC(NC(=O)C1C2C=CC3(CN(Cc4ccccc4)C(=O)C13)O2)c1ccccc1 (stereo not given) | -1.89% (inactive)
CCCCOCC1CN(CCCC)S(=O)(=O)c2c(Oc3ccc(F)cc3)cccc2O1 (stereo not given) | -1.09% (inactive)
c1ccc(-c2csc(N3CCc4ccccc4C3)n2)cc1 | 1.49% (inactive)
COc1cccc(-c2nc3cc(C)ccc3o2)c1 | 14.7% (active)
O=C(NS(=O)(=O)c1cccs1)[C@H]1O[C@@H](n2ccc(=O)[nH]c2=O)[C@H](O)[C@@H]1O | 1.29% (inactive)
COc1cccc2cc(C(=O)N(C)C)c(=O)oc12 | -0.74% (inactive)
O=C(CSc1nnc(-c2ccccn2)n1-c1ccccc1)Nc1ccc2cn[nH]c2c1 | 1.82% (inactive)
O=C(c1cc(COc2ccc(F)cc2F)on1)N1CCOCC1 | 1.67% (inactive)
O=C(c1c(Cl)cccc1Cl)N1CCN(c2cccc3[nH]ccc23)CC1 | -0.37% (inactive)
COc1ccc(C(=O)C[n+]2ccc(N)c(C)c2C)cc1 | -1.41% (inactive)
COCc1[nH]nc2c1C(c1ccccc1)N(c1ccccc1)C2=O (stereo not given) | -0.15% (inactive)
N#Cc1ccsc1NC(=O)CN1CCCCC1 | -2.18% (inactive)
Nc1nc(Nc2ccccc2F)nc(NC2CCCCC2)c1[N+](=O)[O-] | -1.49% (inactive)
Cc1ccc(N/C=C/C(=O)c2ccccc2)cc1C | 15% (active)
O=C(N/N=C/c1ccc(OCC2COCCO2)cc1)c1ccc(Br)cc1 (stereo not given) | -1.26% (inactive)
Cc1ccc(CN2CCCCC(NC(=O)C3CCCCC3)C2=O)cc1 (stereo not given) | -1.6% (inactive)
CC(=O)C1(C(=O)Nc2nccs2)CC(c2ccccc2C(F)(F)F)=NO1 (stereo not given) | -0.69% (inactive)
O=C(Nc1ccccc1C(F)(F)F)c1cc(-c2ccc(O)cc2)on1 | -0.51% (inactive)
CC(C)(C)NC(=O)C(c1ccncc1)N(C(=O)CNC(=O)c1ccco1)c1ccc2c(c1)OCO2 (stereo not given) | 6.8% (active)
COc1ccccc1CCNC(=O)C1CCN(c2nc(C)cc(C)n2)CC1 | -0.5% (inactive)
CC(C)N1CCCCC(NC(=O)c2ccc3ccccc3c2)C1=O (stereo not given) | -0.97% (inactive)

SMILES | activation
COC(=O)[C@]12C[C@H](CC(=O)N3CCOCC3)C(=O)N(Cc3ccc(Cl)cc3Cl)C1=C[C@H](COCc1ccccc1)O[C@@H]2C | -3.03% (inactive)
COc1cccc(/C=C(/CC(=O)Nc2ccc(N3CCOCC3)cc2)c2nc3ccccc3s2)c1 | 6.15% (active)
CCN1CCN(C(=O)C2(NC(=O)Nc3cccc(F)c3)CCCCC2)CC1 | -1.58% (inactive)
CC(C)Cc1oc(C(=O)O)cc1CN | 6.53% (active)
CN(C)c1ccnc(Nc2ccc(F)cc2)c1C#N | 1% (inactive)
Cc1cc(CN(C)C(=O)c2cc(COc3ccc(C)c(C)c3)on2)n[nH]1 | -1.73% (inactive)
CC(NCc1ccco1)C(=O)N1CCCCC1 (stereo not given) | 0.18% (inactive)
Nc1[nH]c(C(=O)c2ccccc2)c(-c2ccc(Cl)cc2Cl)c1C(=O)c1ccccc1 | -1.47% (inactive)
COc1ccccc1-c1ccc([C@@H]2C[C@H]3[C@H](CON3C)CN2S(=O)(=O)c2cc(Cl)cc(Cl)c2)cc1 | 1.1% (inactive)
O=C(NC(=S)Nc1cccc2c(O)cccc12)c1cccc(Br)c1 | 1.98% (inactive)
Cc1ccc(-c2nc3ccccc3[nH]2)cc1N | 10.9% (active)
CC(C)C(=O)Nc1oc(-c2ccccc2)cc1C#N | -1.35% (inactive)
CCOc1ccc(NC(=O)C2CCCN(C(=O)Nc3ccccc3)C2)cc1 (stereo not given) | -0.89% (inactive)
Cc1cccc(NC(=O)c2cccc(C(=O)Nc3cccc(C)c3C)n2)c1C | 0.52% (inactive)
O=[N+]([O-])c1ccc(N/N=C2/CCCCC2c2ccccn2)c([N+](=O)[O-])c1 (stereo not given) | 0.53% (inactive)
CN[C@H]1C[C@H]2c3cc(N4CCOCC4)ccc3CCN2C[C@H]1[C@H](C)O | 0.66% (inactive)
c1cnc(N2CCN(c3ccc4ccccc4n3)CC2)nc1 | 9.72% (active)
CN(C)c1nc(N)nc(CSc2ccccn2)n1 | 0.13% (inactive)
O=c1c2ccccc2nc2n1C(CSc1ccc(Cl)cc1)CN2 (stereo not given) | 2.36% (inactive)
COc1ccc([C@H]2OC(=O)C[C@H]2C(=O)N2CCN(c3ccccc3F)CC2)cc1OC | -0.81% (inactive)
Cc1nc2cc(NCc3cccs3)ccc2n1C | 1.2% (inactive)
